In PubChem BioAssay AID1851 (National Center for Advancing Translational Sciences (NCATS), 2009):
Out of some 16,000 compounds screened, about 5,700 (36%) were called active. Roughly 24% stayed inconclusive and do not appear here. Some of the results follow. A number with no mark means an inactive call. The call rests on the fitted dose curve; in most records, active means well fitted curve in the direction sought with a large enough effect; inconclusive means small, poorly fitted or top-dose-only effect, or effect the other way; inactive means no such curve, though single readings can be large or run the other way. Square brackets hold non-standard residues; d marks the D form. Peptide text beside a SMILES is read from it. * marks the point of attachment. ξ: configuration not given here. Cbz = O=C(OCc1ccccc1)*; OBn = c1ccc(CO*)cc1; ξP = O=C(O)C1CCCN1

Each compound was assayed against Cytochrome P450 1A2 (Homo sapiens) (UniProt P05177) (assay: Cytochrome panel assay with activity outcomes). Conditions: recombinant CYP, pro-luciferin dealkylation, luminescence, p450-cyp1a2; series mostly up to 57.1 µM; activity, negative = inhibition: at the top concentration.
Sequence of Cytochrome P450 1A2 (Homo sapiens) (P05177 whole entry, looked up): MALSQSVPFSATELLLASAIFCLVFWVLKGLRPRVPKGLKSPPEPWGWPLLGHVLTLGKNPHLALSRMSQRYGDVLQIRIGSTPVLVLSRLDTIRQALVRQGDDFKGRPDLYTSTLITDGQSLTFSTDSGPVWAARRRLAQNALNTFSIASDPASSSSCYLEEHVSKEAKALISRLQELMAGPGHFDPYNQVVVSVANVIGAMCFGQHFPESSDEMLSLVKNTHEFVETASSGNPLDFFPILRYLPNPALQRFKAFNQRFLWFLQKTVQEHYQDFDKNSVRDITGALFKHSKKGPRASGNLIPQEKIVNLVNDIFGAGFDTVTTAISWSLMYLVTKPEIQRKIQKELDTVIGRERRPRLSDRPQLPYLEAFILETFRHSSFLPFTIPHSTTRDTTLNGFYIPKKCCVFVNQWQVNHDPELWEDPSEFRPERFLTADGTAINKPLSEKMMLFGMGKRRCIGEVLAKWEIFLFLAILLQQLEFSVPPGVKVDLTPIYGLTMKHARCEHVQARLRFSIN
On the % scale 0 is the no-effect control and ±100 the full control effect.

| SMILES | activity, negative = inhibition | AC50 |
| --- | --- | --- |
| COCC(=O)N1CCC[C@@]2(CCN(Cc3ccccc3OC)C2)C1 | 6.76% | – |
| CCn1c(-c2ccccc2Cl)nn(CC(=O)Nc2ccccc2OC)c1=S | -20.3% | – |
| O=C(NCc1ccccn1)c1cc(-c2ccccc2Cl)on1 | – | 3.55 µM (active) |
| Cc1noc(C)c1COc1ccc(C(=O)NCC2CCCO2)cc1 (stereo not given) | -17.4% | – |
| Cc1cc(C)n2nc(-c3sccc3-n3cccc3)cc2n1 | – | 5.01 µM (active) |
| CC(C)N(Cc1ccccc1)S(=O)(=O)c1n[nH]c(C(C)(C)C)n1 | 2.16% [at 11.4 µM] | – |
| O=C(O)c1cc(C(=O)C(=O)c2cc(C(=O)O)c(O)c3ccccc23)c2ccccc2c1O | -6.52% [at 11.4 µM] | – |
| COC(=O)[C@H]1C[C@@H]1[C@H](NC(=O)OCc1ccccc1)c1ccccc1 | – | 0.126 µM (active) |
| Cc1noc(C)c1C(=O)N1CCC2(CCCN(C(=O)Nc3ccccc3)C2)CC1 | – | 12.6 µM (active) |
| O=C(Oc1ccccc1)N1CCC2(CCCN(c3ccc(-c4ccccc4)cc3)C2)CC1 | 10.2% | – |
| CCSc1ncnc2c1sc1nc(-c3ccco3)c3c(c12)CC(C)(C)OC3 | -15.2% | – |
| CCOC(=O)NCc1ccc2c(c1)cc(C)n2C | – | 2 µM (active) |
| COCC(=O)N1CCC[C@@]2(CCN(c3ncccn3)C2)C1 | -10.7% | – |
| CCCCOC(=O)c1cc2c(cn1)[nH]c1ccccc12 | – | 0.158 µM (active) |
| CNC(=O)c1sc(SC)cc1-c1ccc(Cl)cc1 | – | 0.355 µM (active) |
| CSc1nnc(-c2sccc2OCc2ccccc2)n1C | – | 7.08 µM (active) |
| COc1ccc(CCNC[C@H](O)c2ccc(O)cc2)cc1OC | – | inactive |
| CN(Cc1ccccc1)S(=O)(=O)c1ccc(OCC(=O)N2CCOCC2)cc1 | -10.9% | – |
| O=C(NCc1ccccc1)C(c1ccncc1)N(C(=O)c1csnn1)C1CC1 (stereo not given) | -5.19% | – |
| N#Cc1cccc(NC(=O)N2CCC3(CC2)CCN(C(=O)c2cccc(F)c2)CC3)c1 | -1.29% | – |
| O=C1OC(OC2CCCCC2)(c2ccccc2)c2ccccc21 (stereo not given) | -10.7% | – |
| COc1cc(/C=C2/C(=N)N3C=CSC3=NC2=O)ccc1OCCCOc1c(C)cccc1C | – | 3.55 µM (active) |
| CCN1C(=O)[C@H]2[C@H]3[C@H](O)[C@H](O)C/C(=N/OC[C@@H](O)COCc4ccco4)[C@@H]3CC[C@@H]2C1=O | -5.56% [at 11.4 µM] | – |

| SMILES | activity, negative = inhibition | AC50 |
| --- | --- | --- |
| O=C(O)C1CCC(=O)N(C2CC2)C1c1ccccc1 (stereo not given) | 10% | – |
| CCNc1ncc2ncc(=O)n(CCc3ccccc3)c2n1 | – | 1 µM (active) |
| COc1ccc(C(=O)N2CCC[C@@]3(CCN(Cc4ccc(C#N)cc4)C3)C2)cc1 | -20.7% | – |
| CC(C)CC(=O)Nc1ccccc1-c1nnn(CC(=O)N2CCc3ccccc3C2)n1 | -27% | – |
| CC1(C)CC(=O)C2=C(C1)N(c1ccc(F)cc1)C(N)=C(C#N)C2c1cccs1 (stereo not given) | 8.01% | – |
| Cn1nc(C(F)(F)F)c(/C=N/OC(=O)c2ccc(Cl)cc2)c1Cl | – | 12.6 µM (active) |
| CC[n+]1c(P(=O)([O-])c2ccccc2)[nH]c2ccccc21 | 21.3% | – |
| Cc1cccc(N(CC(=O)NC2CCCC2)C(=O)c2cc3cc4cccc(C)c4nc3s2)c1C | -18.2% | – |
| CC1(C)CC2(CC(c3cccs3)c3cc(Cl)c(O)cc3O2)NC(=S)N1 (stereo not given) | -22.7% | – |
| CN(C)c1ncc2nc(-c3ccc(F)cc3)c(=O)n(C)c2n1 | – | 1.58 µM (active) |
| Nc1ncnc2c1cnn2-c1ccccc1 | – | 6.31 µM (active) |
| Cc1ccc(C)c(NC(=O)C2CC3c4ccccc4C2c2ccccc23)c1 (stereo not given) | -5.49% | – |
| O=C(O)/C=C\C(=O)Nc1ncn[nH]1 | -8.55% [at 11.4 µM] | – |
| CCOC(=O)CSC1=C(C#N)C(c2sccc2C)CC(=O)N1 (stereo not given) | – | 20 µM (active) |
| C#CCCCO/N=C1/C[C@@H](O)[C@@H](O)[C@@H]2[C@@H]3C(=O)N(CCC(=O)OCC)C(=O)[C@H]3CC[C@H]12 | -10.2% [at 11.4 µM] | – |
| Cc1nc2cncnc2n(C2CC2)c1=O | – | 15.8 µM (active) |
| COc1ccc(NC(=O)N2CCC3(CC2)CCN(C(=O)c2cccc(F)c2)CC3)cc1 | -14.4% | – |
| COC(=O)C1=C(C)NC2=C(C(=O)CCC2)C1c1cn(Cc2ccc(Cl)cc2Cl)nc1-c1ccccc1 (stereo not given) | -11.8% | – |
| Clc1ccccc1NN(Cc1ccncc1)c1ccccc1Cl | – | 5.01 µM (active) |
| C/C=C\C1=C(CO)C(=O)C2O[C@]2(CC=C(C)C)C1=O (stereo not given in full) | -6.49% [at 11.4 µM] | – |
| COc1cccc(C(c2c(C)[nH]n(-c3ccccc3)c2=O)c2c(C)[nH]n(-c3ccccc3)c2=O)c1O | – | 7.08 µM (active) |
| C[C@H](NC(=O)/C(C#N)=C/c1ccc(O)c(O)c1)c1ccccc1 | – | 15.8 µM (active) |
| Cc1nn(CCc2n[nH]c(=S)n2-c2ccc(F)c(Cl)c2)c(C)c1[N+](=O)[O-] | -3.99% | – |

| SMILES | activity, negative = inhibition | AC50 |
| --- | --- | --- |
| COc1cc(=O)n2c(n1)SCCC2 | -1.28% | – |
| O[C@@H]1[C@@H](OCc2ccccc2)OC[C@H](O)[C@@H]1O | -15.1% [at 11.4 µM] | – |
| CCOC(=O)c1cnc2cc(-c3ccc(C)cc3)nn2c1-c1ccccc1 | – | 2.24 µM (active) |
| O=c1cnc2cnc(Oc3ccccc3)nc2n1Cc1ccc(F)cc1 | – | 15.8 µM (active) |
| COCCNC(=O)CCn1c(=O)oc2ccccc21 | -5.72% | – |
| CCOc1cc(NC(=S)NCC2CCCO2)c(OCC)cc1NC(=O)c1ccccc1C (stereo not given) | -29.8% | – |
| Cc1[nH]nc(N2CCCCCC2)c1[N+](=O)[O-] | – | 2 µM (active) |
| Cc1ccc2nc(-c3ccccc3)cc(C(=O)NCCCn3ccnc3)c2c1 | – | 2.82 µM (active) |
| O=C(N/N=C/c1cc([N+](=O)[O-])ccc1N1CCNCC1)c1ccc([N+](=O)[O-])cc1 | -24.1% | – |
| O=C(N/N=C/c1c[nH]c2ccc(Br)cc12)c1ccn(Cc2ccc(Cl)cc2)n1 | – | 3.16 µM (active) |
| Cc1ccc(NC(=O)c2sc3ccccc3c2Cl)nc1 | – | 2.51 µM (active) |
| CCOc1cc(/C=C2\C(=O)N(Cc3ccc(C)cc3)C(C)=C2C(=O)OC)ccc1O | – | 14.1 µM (active) |
| COc1cccc(N2CCN(C(=S)Nc3cccc(C)c3)CC2)c1 | -14.1% | – |
| O=C1c2cccc3cccc(c23)C(=O)N1CC1CCN(CC(O)COc2ccc3ccccc3c2)CC1 (stereo not given) | – | 0.562 µM (active) |
| CC1CC2(CCCCC2)N2C(=O)C(=O)c3cccc1c32 (stereo not given) | – | 2.24 µM (active) |
| CCOc1cc(CNCCO)c(Cl)cc1OCC(=O)NCCc1ccccc1 | – | 6.31 µM (active) |
| CO[C@]1(C2=NCCN2)COc2ccccc2O1 | -19% | – |
| C[n+]1ccccc1/C=N\O | – | inactive |
| CC(=O)N[C@@H](c1ccccc1)[C@]1(C)C[C@H]1[C@@H](C)C(=O)Nc1ccc2ccccc2c1 | – | 12.6 µM (active) |
| COC(=O)C/C=C\[C@@H](C)[C@@H](/C=N\O[C@@H](C)CN1CCCc2nc(C)c(C)cc21)NS(=O)(=O)c1ccc(C)cc1 | -5.78% [at 11.4 µM] | – |
| CCc1cc2c(nc1CC)CCN(CC/C(C)=N/OC[C@H]1O[C@H](c3ccccc3)C=C[C@@H]1Oc1ccc(OC)cc1)C2 | 0.11% [at 11.4 µM] | – |
| CC(C)CC(=O)Nc1sc2c(c1C#N)CC(C)(C)NC2(C)C | -26.2% | – |
| CCOC(=O)C1CCN(C(=O)c2ccccc2NC(C)=O)CC1 | 6.29% | – |

| SMILES | activity, negative = inhibition | AC50 |
| --- | --- | --- |
| COc1ccc(NC(=O)c2cccs2)c([N+](=O)[O-])c1 | – | 3.16 µM (active) |
| O=C(Cn1cnc2ccccc21)NC(c1ccccc1)c1ccccc1 | -4.72% | – |
| O=C(Nc1cccc(Cl)c1Cl)c1snnc1-c1ccccc1 | – | 1.26 µM (active) |
| C#CCSc1n[nH]c(-c2ccco2)n1 | – | 2 µM (active) |
| O=C(CN(CC1CCCO1)C(=O)CNS(=O)(=O)c1ccc(Cl)cc1)NCCc1ccccc1 (stereo not given) | -20.7% | – |
| COc1ccc(-n2cccc2C=O)cc1OC | – | 14.1 µM (active) |
| COC(=O)CCCC(=O)O | -7.34% [at 2.29 µM] | – |
| COc1ccc([C@@H]2CC(=O)c3c(O)cc(O[C@H]4O[C@@H](CO[C@H]5O[C@@H](C)[C@@H](O)[C@@H](O)[C@@H]5O)[C@@H](O)[C@@H](O)[C@@H]4O)cc3O2)cc1O | -0.0093% [at 25.6 µM] | – |
| COC(=O)[C@@]1(Cc2ccc(F)cc2)[C@@H]2C(=CC(=O)[C@H]2CC(=O)C(=O)N(C)C)CN1C(=O)c1ccccc1 | -12.2% | – |
| CN1CCN(c2ncc3nc(-c4ccc(F)cc4)c(=O)n(C4CC4)c3n2)CC1 | – | 12.6 µM (active) |
| Cc1cc2nnc(SCCCCN3C(=O)c4ccccc4C3=O)n2c2ccccc12 | – | 15.8 µM (active) |
| CC1(c2ccccc2)NC(=O)N(CC(=O)NCCC2=CCCCC2)C1=O (stereo not given) | – | 11.2 µM (active) |
| CC(=O)N1CCC2(CCCN(Cc3nccs3)C2)CC1 | -12.1% | – |
| Cc1ccc(S(=O)(=O)N(CC(=O)N/N=C/c2ccc(F)cc2)c2cccc3cccnc23)cc1 | -19.5% | – |
| CN(C)S(=O)(=O)Oc1ccccc1C(=O)Nc1cccc(C(F)(F)F)c1 | – | 8.91 µM (active) |
| COCC(=O)N1CCC2(CCCN(Cc3cc(C(F)(F)F)cc(C(F)(F)F)c3)C2)CC1 | 3.63% | – |
| COc1cnc(SCc2ccc(Cl)cc2)nc1Cl | – | 12.6 µM (active) |
| CC(C)(C)NC(=O)C(Cc1ccccc1)NS(=O)(=O)c1ccc2c(c1)CCC(=O)N2 (stereo not given) | -16.2% | – |
| O=C(CNC(=O)OCc1ccccc1)NCC(=O)N1CCCC1C(=O)OCc1ccccc1 (stereo not drawn) (Cbz-Gly-Gly-[ξP]-OBn) | 4.12% | – |
| COc1ccc(C(=O)NNC(=S)NC(=O)c2ccco2)cc1 | -16.2% | – |
| CCCNc1nc(NCC)nc(OC)n1 | – | 11.2 µM (active) |
